This is a sample that favours compounds with a hit; in the whole collection about 1.6% have one here.
Imprint erasure: inducers of genomic imprint erasure in mouse ES cells; mouse ES Peg3-LacZ reporter, beta-gal luminescence, 40 h; Potency, µM (top dose mostly 60.7 µM), actives largely listed as activators; 110,000 compounds, 0.02% hits; AID 1948
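Gelatin-coated wells received 300 freshly trypsinized female ES cells with a Peg3LacZ-Neo reporter on the maternal allele, then incubated 40 hours at 37C. BetaGlo was added for 5 minutes at room temperature before a single luminescence read.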
p53ts 39C tox: cytotoxicity in p53ts cells at nonpermissive temperature; H1299-p53A138V viability at 39C, ATP luminescence, 24 h; 130,000 compounds, 1.5% hits; AID 902; Potency, µM (series often up to 46.1 µM), actives largely listed as cytotoxic; also: nearly all actives have a fitted effect of over 55% in size
IkB signaling: IkB pathway inhibition in ABC-DLBCL cells. ABC-DLBCL IkBa-CBG/CBR dual luciferase ratio, 4 h; response scale: scaled: untreated 0%, proteasome inhibitor 100%. Potency, µM (titrated, usually from 57.1 µM). 110,000 compounds, 0.04% hits. AID 445; active = well fitted curve in the direction sought with a large enough effect in the signal ratio, not every such curve was filed as active; inconclusive = small, poorly fitted or top-dose-only effect, or a change in a side signal; the % refers to the signal ratio;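 also: the direction sought is a rising ratio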
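Curves were fitted separately to fusion (green), unfused (red) and ratio luminescence, then classed by r2, magnitude and activity. Cells: OCI-Ly3, 4 h compound plus doxycycline at 37C; 10 uM MG-132 defined full response.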
p53ts 32C tox: kills p53ts cells at the permissive temperature | Potency, µM (doses to about 46.1 µM), most hits filed as cytotoxic | H1299-p53A138V at 32C, ATP luminescence viability, 24 h | 130,000 compounds, 0.93% hits; also: nearly all actives have a fitted effect of over 55% in size
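H1299-p53 A138V cells (temperature-sensitive p53) exposed 24 h to up to 46 uM compound at 32C, where p53 is wild-type in conformation. Viability read as ATP luminescence and normalised to DMSO and 100 uM tamoxifen. AC50 fitted with the Hill equation.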
A number is an active result; [ ] = remark or other dose. Unless noted, calls follow the shape of the dose curve; as a rule, active = well fitted curve in the direction sought with a large enough effect; inconclusive = small, poorly fitted or top-dose-only effect, or another doubt; inactive = no such curve, though single readings can be large; an effect the other way counts as inactive or inconclusive.

O=C(CCS(=O)(=O)c1nc(-c2cccs2)cc(C(F)(F)F)n1)Nc1cccc(O)c1 was read as Imprint erasure inactive[10.9 µM], p53ts 39C tox 12.6µM, IkB signaling inactive and p53ts 32C tox inconclusive.
`CC(C)CCn1c(/C=C/c2ccccc2)nc2ccccc21` gave Imprint erasure inactive[10.9 µM], p53ts 39C tox inconclusive, IkB signaling inconclusive and p53ts 32C tox inconclusive.
CCCCC(CC)CNC(=O)c1ccc2c(=O)n(Cc3ccc(OC)cc3)c(=O)[nH]c2c1 (configuration not stated) was read as Imprint erasure inactive[10.9 µM], p53ts 39C tox inactive, IkB signaling inactive and p53ts 32C tox inactive.
Screening CCCCCCCCCCCCCCCC(=O)OCC(O)C1OC(=O)C(O)=C1O (configuration not stated) returned Imprint erasure inactive.
Screening O=C(CCCn1c(=O)c2cccn2c2ccccc21)NCCc1ccc(Cl)cc1 returned Imprint erasure inactive[10.9 µM], p53ts 39C tox 13µM, IkB signaling inconclusive and p53ts 32C tox 10µM.
`Cc1ccc(NC(=O)Cn2c(=O)n(-c3ccccc3)c(=O)c3ccc(C(=O)NCc4ccc5c(c4)OCO5)cc32)c(C)c1` gave Imprint erasure inactive[10.9 µM], p53ts 39C tox 7.94µM, IkB signaling inactive and p53ts 32C tox inconclusive.
Cc1ncsc1C(=O)Nc1nc2c(s1)CC(C)CC2 (configuration not stated) was read as Imprint erasure inactive, p53ts 39C tox 16µM, IkB signaling inconclusive and p53ts 32C tox inconclusive.
For CCC(C)Cn1c(/C=C/c2ccccc2)nc2ccccc21 (configuration not stated) the results were Imprint erasure inactive[10.9 µM], p53ts 39C tox 13µM, IkB signaling inconclusive and p53ts 32C tox inconclusive.
Screening CCOc1ccc(-c2cn3nc(CC(C)C)sc3n2)cc1 returned Imprint erasure inactive[10.9 µM], p53ts 39C tox inconclusive, IkB signaling inactive and p53ts 32C tox inconclusive.
For COc1ccc(-n2c(=O)c3c4c(sc3n(CC(=O)N3CCCCC3C)c2=O)CCC4)c(OC)c1 (configuration not stated) the results were Imprint erasure inactive[10.9 µM], p53ts 39C tox inactive, IkB signaling inactive and p53ts 32C tox inactive.
Screening CCCN1C(=O)c2ccccc2NC1c1cc(OC)c(OC)c(OC)c1 (configuration not stated) returned p53ts 39C tox inactive and p53ts 32C tox inconclusive.
Screening O=c1/c(=C/c2ccccn2)sc2nc3ccccc3n12 returned Imprint erasure inactive, p53ts 39C tox inconclusive, IkB signaling inconclusive and p53ts 32C tox 10µM.
`Cn1cc(SCC(=O)NCc2ccc3c(c2)OCO3)c2ccccc21` gave Imprint erasure inactive, p53ts 39C tox inactive, IkB signaling inactive and p53ts 32C tox inactive.
Screening COc1ccc(/C=C2\SC(=N)N(c3nccs3)C2=O)cc1OC returned p53ts 39C tox 14µM and p53ts 32C tox inconclusive.
Screening Cc1ccc(-n2c(=O)c3ccc(C(=O)NCc4ccco4)cc3n(Cc3ccc(Cl)cc3)c2=O)cc1 returned Imprint erasure inactive[10.9 µM], p53ts 39C tox 12.6µM, IkB signaling inactive and p53ts 32C tox inactive.
Fc1cccc2sc(Nc3nnc(-c4ccccc4)o3)nc12 was read as Imprint erasure inactive, p53ts 39C tox 10µM, IkB signaling inconclusive and p53ts 32C tox 15.8µM.
CC(N)=NCCCC[C@@H](N)C(=O)O was read as Imprint erasure inactive.
Cc1ccc(S(=O)(=O)NCCc2cn3ccsc3n2)cc1 was read as Imprint erasure inactive[10.9 µM], p53ts 39C tox inactive, IkB signaling inactive and p53ts 32C tox inactive.
For CCOc1ccc(-c2cc(C(=O)N3CCN(c4cccc(C)c4)C(C)C3)c3ccccc3n2)cc1 (configuration not stated) the results were Imprint erasure inactive[10.9 µM], p53ts 39C tox inconclusive, IkB signaling inconclusive and p53ts 32C tox inconclusive.
`COc1ccc2nc(C)cc(Nc3ccc(Cl)c(Cl)c3)c2c1` gave Imprint erasure inactive[10.9 µM], p53ts 39C tox 12.6µM, IkB signaling inconclusive and p53ts 32C tox inconclusive.
Cc1ccc(Cl)cc1N1CCN(C(=O)c2ccc(C)c(-n3c(C)nc4cccnc43)c2)CC1 was read as Imprint erasure inactive[10.9 µM], p53ts 39C tox inactive, IkB signaling inconclusive and p53ts 32C tox inactive.
Screening Oc1c(C(Nc2ccccn2)c2ccccn2)ccc2cccnc12 (configuration not stated) returned Imprint erasure inactive, p53ts 39C tox 3.98µM, IkB signaling inconclusive and p53ts 32C tox inactive.
Screening Oc1c(CN2CCCCC2)cc(Br)c2cccnc12 returned Imprint erasure inactive, p53ts 39C tox 10µM, IkB signaling inconclusive and p53ts 32C tox inactive.
`CC(C)c1ccc2c(c1)CC[C@H]1[C@](C)(CN)CCC[C@]21C` gave Imprint erasure inactive, p53ts 39C tox 15.8µM and p53ts 32C tox inconclusive.
For O[Si@](CCCN1CCCCC1)(c1ccc(F)cc1)C1CCCCC1 the results were p53ts 39C tox inconclusive, IkB signaling inactive and p53ts 32C tox inactive.
For Cc1ccnc(NC(c2ccccc2F)c2ccc3cccnc3c2O)c1 (configuration not stated) the results were Imprint erasure inactive[10.9 µM], p53ts 39C tox inconclusive, IkB signaling inconclusive and p53ts 32C tox inactive.
Screening C=CCC1C=CC(OC(=O)OCC)C(COC(=O)OCC)O1 (configuration not stated) returned p53ts 39C tox inactive[9.22 µM] and p53ts 32C tox inactive[9.22 µM].
CCCCCC[C@@H]([C@H](C)O)n1cnc2c(N)ncnc21 was read as p53ts 39C tox inactive, IkB signaling inactive and p53ts 32C tox inactive.
CN[C@@H](CC(C)C)C(=O)N[C@@H]1C(=O)N[C@H](CC(N)=O)C(=O)N[C@H]2C(=O)N[C@H]3C(=O)N[C@H](C(=O)N[C@H](C(=O)O)c4cc(O)cc(O)c4-c4cc3ccc4O)[C@H](O)c3ccc(c(Cl)c3)Oc3cc2cc(c3O[C@@H]2O[C@@H](CO)[C@@H](O)[C@@H](O)[C@H]2O[C@H]2C[C@](C)(N)[C@H](O)[C@H](C)O2)Oc2ccc(cc2Cl)[C@@H]1O was read as p53ts 39C tox inactive, IkB signaling inactive and p53ts 32C tox inactive.
Oc1c(C(Nc2ccccn2)c2ccccc2F)ccc2cccnc12 (configuration not stated) was read as Imprint erasure inactive[10.9 µM], p53ts 39C tox 10µM, IkB signaling inactive and p53ts 32C tox inactive.
Screening CCCOC(=O)Nc1nc2ccccc2o1 returned p53ts 39C tox inconclusive, IkB signaling inconclusive and p53ts 32C tox 10µM.
`N[C@H](CCCC(=O)O)C(=O)O` gave p53ts 39C tox inactive, IkB signaling inactive and p53ts 32C tox inactive.
For Cc1cc2c(cc3c(SCc4ccc(Cl)cc4)nnc(C)n32)o1 the results were Imprint erasure inactive[10.9 µM], p53ts 39C tox 10µM, IkB signaling inactive and p53ts 32C tox inactive.
Oc1c([C@H](Nc2ccccn2)c2ccccc2)ccc2cccnc12 was read as Imprint erasure inactive[10.9 µM], p53ts 39C tox inconclusive, IkB signaling inactive[11.4 µM] and p53ts 32C tox inactive[9.22 µM].
CCCC[C@@H]1C[C@H]1C(NC(=O)c1cccnc1)c1ccc(Cl)cc1 (some centres not stated) was read as Imprint erasure inactive, p53ts 39C tox 12.6µM and p53ts 32C tox inconclusive.
Cc1ccc(NC(=O)c2ccc3c(=O)n4nc(Nc5ccccc5C)sc4nc3c2)cc1C was read as Imprint erasure inactive[10.9 µM], p53ts 39C tox inactive, IkB signaling inconclusive and p53ts 32C tox 12.6µM.

Source: PubChem
